Most compounds without a hit are left out; they make up all but 21% or so of the library.
CHX counter: affects cycloheximide protein synthesis inhibition readout, counter-screen | cell reporter, cycloheximide protein synthesis inhibition counterscreen | max response, % | actives 12% (n = 300,000); in the data active means max response mostly above about 13%, no sharp cut-off; inactive means mostly below about 14%; further: read at 38.3 µM for the half of the compounds with a filed dose; 0% is about no effect
SARS PLP yeast: inhibitors of SARS-CoV papain-like protease in yeast. S. cerevisiae expressing SARS-CoV PLpro, growth rescue. Potency, µM (doses to about 32.9 µM), inactives show at the top dose activity, positive = growth rescue, hits mostly activators. actives 0.19% (n = 330,000). AID 485353; calls by dose curve; further: potency means the concentration at half of the fitted maximal effect; 0% is about no effect; nearly all actives have a fitted effect of over 55% in size
Shiga inhibitor: inhibitors of Shiga toxin in Vero cells; Vero cells, Shiga toxin protein synthesis inhibition reporter; AID 2315; actives 9.2% (n = 290,000); inhibition, % at 38.7 µM; in the data active means inhibition mostly above about 28%, no sharp cut-off; inactive means mostly below about 43%; further: 0% is about no effect
Pf growth 96h: P. falciparum growth inhibition at 96 hours. P. falciparum luciferase reporter growth, 96 h. Potency, µM (doses to about 28.7 µM), for the others: at the top dose activity change, negative = inhibition, hits mostly inhibitors. actives 6.9% (n = 320,000); further: potency means the concentration at half of the fitted maximal effect; on the % scale 0 is the no-effect control and ±100 the full control effect
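Luminescence readout: decreased luciferase signal marks inhibited growth of reporter-expressing P. falciparum in infected red cells (2% hematocrit, 0.05% parasitemia final), exposed to compound two generations (96 h, 37 C, 5% CO2).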
Pf growth 48h: inhibits P. falciparum growth in the first generation, 48 h. AID 504832. actives 5.9% (n = 310,000). P. falciparum luciferase growth in erythrocytes, 48 h. Potency, µM (series often up to 28.7 µM), inactives show top-dose activity change, negative = inhibition, hits mostly inhibitors; further: potency means the concentration at half of the fitted maximal effect; on the % scale 0 is the no-effect control and ±100 the full control effect
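Luciferase-expressing parasites in RBCs, 2% Hct / 0.1% parasitemia final; RPMI 1640 + 0.5% Albumax; 37 C, 5% CO2, one generation; luminescence read-out, lower signal = inhibition.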
NS1 inh: influenza NS1 inhibition. Potency, µM (top dose mostly 46.1 µM), inactives show at the highest dose activity, positive = more growth. actives 0.4% (n = 270,000). AID 2326; calls by dose curve; further: potency means the concentration at half of the fitted maximal effect; actives are rising curves; nearly all actives have a fitted effect of over 50% in size
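Growth recovery, yeast-based: influenza A NS1 expressed in S. cerevisiae causes slow growth, and suppressors are detected by OD600. The parent strain without NS1 is used as positive control.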
* = called active by the depositor; i = inactive; ? = inconclusive; . = not tested or not shown; [ ] = another dose, or the depositor's remark. Unless noted, the call rests on the fitted dose curve; in most records, active means well fitted inhibition curve with a large enough effect; inconclusive means small, poorly fitted or top-dose-only effect, or another doubt; inactive means no such curve, though single readings can be large or run the other way.

SMILES	CHX counter	SARS PLP yeast	Shiga inhibitor	Pf growth 96h	Pf growth 48h	NS1 inh
CNS(=O)(=O)c1ccc(NC(=O)c2cncc(Br)c2)cc1	-4	0%	-5	1%	-16%[5.75 µM]	.
Cc1ccccc1C1C(C#N)=C2N=C(N)c3c(sc4c3CCCCC4)N2C2=C1C(=O)CCC2 (stereo not given)	-1	3%	-23	2.6µM*	1.9µM*	2%
CSc1nnc(NC(=O)c2cc(=O)c3cc(C)cc(C)c3o2)s1	-2	-1%	-7	?	-2%	2%
CCOC(=O)C1CCN(c2c(N3CCCCCC3)c(=O)c2=O)CC1	9	3%	-9	10µM*	12%	-4%
CCc1cc(=O)oc2c(C)c(OCC(=O)N3CCC(C(=O)O)CC3)ccc12	-4	1%	-10	3%	23%	3%
CN1CCN(NC(=O)CN(C)S(=O)(=O)c2cc(Cl)ccc2Cl)CC1	-3	0%	-4	12µM*	-11%	4%
CCCc1cc(C(=O)Cc2nc3ccccc3s2)c(O)cc1O	12	5%	24	?	?	10%
COc1ccc(NC(=O)c2cccc(S(=O)(=O)N3CCc4ccccc43)c2)cn1	1	3%	22	12µM*	?	-8%
CC(=O)c1ccc(Nc2cc(C)nc3ncnn23)cc1	-5	0%	.	-14%	?	1%
Cc1ccc(C(C(=O)Nc2ccc3c(c2)OCO3)N(C)C(=O)Cc2c[nH]c3ccccc23)cc1 (stereo not given)	-2	11%	4	?	?	?
CCc1ccc(/C=C2\Oc3c(ccc(O)c3CN3CCN(CCO)CC3)C2=O)cc1	0	0%	-3	?	?	13%
CC(C)Cn1c(-c2ccco2)csc1=Nc1cccnc1	-3	-1%	27	?	15µM*	-12%
COc1ccc(-n2c(C)c([N+](=O)[O-])c3ccc(O)c(CN(C)C)c32)cc1	-6	-2%	-12	?	0.83µM*	?
Cc1cccc(-c2nnc3sc(-c4ccccc4C)nn23)c1	11	-1%	46*	.	?	-90%
COC(=O)c1ccc(NC(=S)Nc2ccccn2)cc1	42*	?	73*	-88%	185%	11%
O=C(Cc1ccc(Cl)c(Cl)c1)Nc1ccccc1N1CCCC1	3	-5%	17	12µM*	-12%	-5%
COc1ccc(C2CC(=O)N(CC(=O)NCC3CCCO3)c3ccccc3S2)cc1 (stereo not given)	34*	0%	72	25%	10%	.
Cc1[nH]c(C)c(S(=O)(=O)NCc2ccc(N(C)C)cc2)c1C(=O)N1CCCC1	1	?	-3	3%	10%	-2%
O=C(Cc1cccs1)NCCn1ccc2ccccc21	9	3%	26	15%	0%	-18%
NNc1ccc(Cl)nn1	22*	-1%	24	?	-18%	-3%
Cc1ccc(-n2nnc(-c3cc4ccccc4nc3Cl)n2)cc1	6	0%	26	10%	6%	0%
CCOC(=O)c1cc2c(=O)n3cccc(C)c3nc2n(Cc2ccco2)c1=NC(=O)c1ccccc1	-1	-1%	-12	12µM*	?	13%
Cc1ccc(NC2=C(C(=O)c3ccccc3)N(C)S(=O)(=O)c3ccccc32)cc1	3	-7%	-4	12µM*	9.3µM*	?
COC(=O)c1c(C)[nH]c(C(=O)CC#N)c1C	5	3%	-10	41%	?	-2%
O=C(Nc1ccc(S(=O)(=O)N2CCCCCC2)cc1)c1ccc(Br)o1	13	-1%	19	20%	?	-24%
SMILES	CHX counter	SARS PLP yeast	Shiga inhibitor	Pf growth 96h	Pf growth 48h	NS1 inh
O=C(COc1ccccc1O)Nc1ccc(Cl)cc1	28*	-7%	56*	.	0%	-34%
Cn1sc(NC(=O)c2cccc(Cl)c2)nc1=O	16	-26%	51*	5%	46%	-173%
COc1cc(Br)c(C(=O)c2nccc3cc(OC)c(OC)cc23)cc1OC	-4	1%	-12	8%	6.6µM*	0%
Cc1ccc(-n2c(C)cc(/C=C3\NC(=O)NC3=O)c2C)c(C)c1	13	-4%	1	13µM*	13µM*	-2%
O=C(CCn1cnnn1)N1CCCC(Nc2ccc(F)cc2)C1 (stereo not given)	6	2%	7	-6%	-17%	-7%
O=C(NC1CCN(Cc2ccc3ccccc3c2)CC1)c1ccccc1	-4	-3%	-12	?	11%[0.00184 µM]	2%
O=C(NC(=S)Nc1cccc(O)c1)C1CCCCC1	.	6%	.	.	.	.
O=C(Nc1ccccc1)c1ccc(CN2CCc3ccccc3C2)cc1	27*	5%	54	39%	-15%	.
O=C(NNC(=O)C1CC=CCC1)c1ccccc1O (stereo not given)	18*	2%	25	?	54%	-3%
COc1cc(C(=O)N2CCN(S(=O)(=O)c3ccc(F)cc3)CC2)cc(OC)c1OC	-6	22%	-5	-27%	.	-1%
COc1cc(/C=N/n2c(C3CCCCC3)n[nH]c2=S)ccc1O	4	-2%	-9	15%	27%	1%
COc1ccc(NC(=O)c2cc3n(n2)C(C(F)(F)F)CC(c2ccc4c(c2)OCO4)N3)cc1OC (stereo not given)	-1	8%	8	3.3µM*	3%	-90%
O=C(Cc1ccccc1)NNC(=O)c1ccc(NC(=O)c2ccccc2)cc1	9	-1%	-8	-19%	-11%	.
CCOc1ccc(CNC(=O)C2CCN(S(=O)(=O)CC)CC2)cc1OC	-5	-2%	-14	i	45%	0%
Cc1c(NC(=S)N/N=C\c2ccccc2O)c(=O)n(-c2ccccc2)n1C	9	3%	13	?	-17%	7%
CCOc1ccccc1NC(=O)CSc1nnc(-c2cnccn2)n1C	-3	-2%	-24	1.9µM*	-1%	-4%
CN(Cc1ccccc1)c1ccc(S(=O)(=O)N2CCC(C(=O)O)CC2)cc1[N+](=O)[O-]	-2	2%	17	6%	0%	1%
COC(=S)Nc1cccc(C(F)(F)F)c1	-1	-1%	1	-24%	7%	5%
O=C(CSc1ccc2nnc(-c3ccncc3)n2n1)N1CCc2ccccc21	-1	6%	-16	-1%	2%	-3%
CCCc1nc2oc3cc(OC)ccc3c(=O)c2c(=O)n1Cc1ccco1	-4	-1%	-24	15%	9.3µM*	-35%
Cc1ccc(-c2nnn(CC(=O)N(CC(=O)NCc3ccccc3)c3cccc(C)c3C)n2)o1	-3	-3%	-2	?	15µM*	-13%
O=C(NCc1ccccn1)Nc1ccc2c(c1)OCO2	57*	6%	101*	9%	74%	1%
CC(=O)Nc1ccc(-c2cn3c(n2)SCC3)cc1	32*	2%	28	84%	81%	2%
COc1ccc(CC(=O)N/N=C(\C)CC(=O)Nc2ccc3c(c2)OCCO3)cc1OC	-3	0%	-2	?	52%	26%

Assay outcomes as filed in PubChem BioAssay.
